# Results reported in PubChem BioAssay (EPA / NIEHS).
# Values joined by “and” are separate entries in the source; they are usually repeats but may differ in a detail not shown here. Equal entries are not always repeated. Records with an inconclusive call do not appear. Active and inactive are the calls of the source. The calls were made as follows, unless noted: active = hit-call score of the fitted dose curve at least 0.9, where 1 is the maximum; inactive = score below 0.9.
# What was measured:
# [1] = CCTE_Shafer_MEA_acute_burst_percentage_mean: CCTE's Neural Acute Assay for Percentage of Spikes in a Burst, Shafer Lab (AID 2284017);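 as to AC50: curve fitted for loss of signal so potency reflects decreased burst percentage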
# Procedure, shortened: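 Primary rat cortical neurons on 16-electrode MEA wells; 40 min baseline recorded at DIV 13 or 15, then 40 min after compound (0.03-40 uM) at 37 C. Well-mean fraction of spikes in single-electrode bursts; percent change from baseline, DMSO as negative control.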
# [2] = CCTE_Shafer_MEA_acute_burst_percentage_std: CCTE's Neural Acute Assay for Standard Deviation of Burst Percentage, Shafer Lab (AID 2284018);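 also: fitted in the negative direction so actives lower burst percentage SD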
# Procedure, shortened: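 Primary rat cortical neurons on 16-electrode MEA wells were recorded 40 min at baseline (DIV 13 or 15), then 40 min after compound (0.03-40 uM), at 37 C. Well value is SD across electrodes of spikes-in-bursts/total spikes; endpoint is percent change, DMSO-referenced.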
# [3] = CCTE_Shafer_MEA_acute_per_network_burst_spike_number_std: CCTE's Neural Acute Assay for Standard Deviation of Number of Spikes in a Network Burst, Shafer Lab (AID 2284020);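 also: fitted for decrease in spike-number SD versus DMSO so actives lower it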
# Procedure, shortened: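 Primary rat cortical neurons on 48-well MEAs (16 electrodes/well) recorded at DIV 13 or 15: 40-min baseline, then 40 min with compound (0.03-40 uM), 37 C. Value is percent change in SD of spikes per network burst, relative to DMSO.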
# [4] = CCTE_Shafer_MEA_acute_per_network_burst_electrodes_number_mean: CCTE's Neural Acute Assay for Mean Number of Electrodes in a Network Burst, Shafer Lab (AID 2284021);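 also: curves fitted for decreases only so hits reduce electrodes per burst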
# Procedure, shortened: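 Rat primary cortical neurons on 48-well MEAs, DIV 13 or 15, were treated at 0.03-40 uM. Spikes were detected at 8x rms noise and recorded at 37 C. The mean electrodes per network burst in a 40 min exposure recording was expressed as percent change from a 40 min baseline.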
# [5] = CCTE_Shafer_MEA_acute_network_burst_percentage: CCTE's Neural Acute Assay for Percentage of Network Bursts, Shafer Lab (AID 2284022);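 also: curves fitted for loss so actives lower network burst percentage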
# Procedure, shortened: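 Rat primary cortical neuron networks on 48-well MEA plates, DIV 13 or 15, treated acutely with compound (0.03-40 uM, at least three wells). Percent of spikes within network bursts compared between 40-min recordings before and during exposure at 37 C, expressed as percent change.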
# [6] = CCTE_Shafer_MEA_acute_cross_correlation_area: CCTE's Neural Acute Assay for Area of Cross Correlation, Shafer Lab (AID 2284024);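 also: curves fitted for loss of cross-correlation area so actives lower synchrony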
# Procedure, shortened: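 Rat primary cortical neurons on 48-well MEA, DIV 13 or 15; compounds 0.03-40 uM. Baseline and post-exposure 40 min recordings at 37 C; percent change in area under pooled inter-electrode cross-correlation near zero lag, relative to DMSO.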
# [7] = CCTE_Shafer_MEA_acute_cross_correlation_HWHM: CCTE's Neural Acute Assay for Cross Correlation at Half Width at Half Maximum, Shafer Lab (AID 2284026);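 also: percent change per well from pre-dose baseline in spike cross-correlogram half width; hits are a decrease in cross-correlogram half width relative to DMSO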;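 as to outcome: spontaneous network firing of rat primary cortical neurons on multiwell microelectrode arrays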
# Procedure, shortened: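 Rat primary cortical neurons on 48-well MEA plates; 40-min baseline and 40-min post-exposure recordings at 37 C on DIV 13 or 15, compounds 0.03-40 uM. Spikes detected at 8x rms noise; percent change in cross-correlogram HWHM per well vs baseline.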
# [8] = CCTE_Shafer_MEA_acute_synchrony_index: CCTE's Neural Acute Assay for Synchrony, Shafer Lab (AID 2284027);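 also: network synchrony index of spontaneous spiking in primary rat cortical neurons on MEAs; fitted for loss of signal so actives lower synchrony relative to DMSO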
# Procedure, shortened: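 Spontaneous firing of mature rat cortical networks is captured extracellularly on microelectrode arrays at 37 C, with wells needing ≥10 active electrodes. Each compound (0.03-40 uM) is judged by the change in synchrony index from baseline over 40 min.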
# [9] = CCTE_Shafer_MEA_dev_firing_rate_mean: CCTE's Neural Network Formation Assay for Mean Firing Rate, Shafer Lab (AID 2284031);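 as to AC50: curve fitted for loss of firing so AC50 reflects decreased mean firing rate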
# Procedure, shortened: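 Developing rat cortical networks on MEA plates undergo 12-day compound exposure. Firing frequency, averaged across active electrodes, is integrated as area under the curve over four recording days, referenced to DMSO.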
# [10] = CCTE_Shafer_MEA_dev_active_electrodes_number: CCTE's Neural Network Formation Assay for Number of Active Electrodes, Shafer Lab (AID 2284040; active = hit-call score of the fitted dose curve at least 0.9, where 1 is the maximum;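 also: potency for loss of active electrodes versus DMSO so lower counts are hits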)
# Procedure, shortened: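 Rat cortical primary cultures, 1.5 x 10^5 cells/well, PEI-coated MEA, laminin drop. Continuous exposure DIV 0–12; full media/compound change DIV 5, 9. Readout: electrodes with mean firing ≥5 spikes/min; AUC across days; loss vs DMSO.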
# [11] = CCTE_Shafer_MEA_dev_burst_rate: CCTE's Neural Network Formation Assay for Burst Rate, Shafer Lab (AID 2284042);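 as to AC50: potency for loss of burst rate below DMSO control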
# Procedure, shortened: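 Rat primary cortical cultures on PEI/laminin MEA; compound from plating, re-dosed at DIV 5, 9 media change. Single-electrode bursts/recording length, well mean of active electrodes; AUC over DIV 5–12 recordings; loss-of-signal vs DMSO.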
# [12] = CCTE_Shafer_MEA_dev_per_burst_interspike_interval: CCTE's Neural Network Formation Assay for Burst Interspike Interval, Shafer Lab (AID 2284044);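 also: mean spike spacing inside bursts as AUC over recordings on days 5 7 9 12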;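 as to AC50: potency for a decrease of within-burst interspike interval below DMSO level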
# Procedure, shortened: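 Primary rat cortical neurons on 48-well MEA plates, exposed from day 0 through day 12, treatment renewed at DIV 5 and 9. Within-burst interspike interval recorded days 5, 7, 9, 12, well-averaged, summarised as AUC; negative fit versus DMSO.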
# [13] = CCTE_Shafer_MEA_dev_burst_duration_mean: CCTE's Neural Network Formation Assay for Mean Burst Duration, Shafer Lab (AID 2284045);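 as to AC50: curve fitted for loss meaning shorter burst duration than DMSO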
# Procedure, shortened: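 Primary rat cortical neurons on PEI-coated 16-electrode MEA wells, exposed from plating through day 12 with compound renewed at DIV 5 and 9; spontaneous activity recorded days 5, 7, 9, 12. Well-mean burst duration collapsed as trapezoidal AUC, fitted for loss versus DMSO.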
# [14] = CCTE_Shafer_MEA_dev_interburst_interval_mean: CCTE's Neural Network Formation Assay for Mean Interburst Interval, Shafer Lab (AID 2284046);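 also: well-mean interburst interval of bursting electrodes as AUC over four recording days; curve fitted for decrease in interburst interval relative to DMSO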
# Procedure, shortened: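 Rat cortical neurons, 1.5 x 10^5 cells/well, 48-well MEA; compound from day 0 through DIV 12, media and treatment renewed DIV 5/9. Recordings DIV 5, 7, 9, 12; well-mean interburst interval → trapezoidal AUC, loss direction vs DMSO.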
# [15] = CCTE_Shafer_MEA_dev_inter_network_spike_interval_mean: CCTE's Neural Network Formation Assay for Mean Inter-network Spike Interval, Shafer Lab (AID 2284047)
# Procedure, shortened: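 Primary rat cortical neurons on PEI-coated 48-well MEAs (16 electrodes/well) were exposed from plating day 0 to DIV 12, with dosing renewed at DIV 5 and 9. Recordings at DIV 5, 7, 9, 12 were collapsed by trapezoidal AUC, loss-of-signal fit vs DMSO.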
# [16] = CCTE_Deisenroth_AIME_384WELL_CTox_Active: Cytotoxicity Assessment (CTOX) in CCTE's 384-well Estrogen Receptor Transactivation Assay with AIME metabolic competence (metabolism positive), Deisenroth Lab (AID 2284037; active = hit-call score of the fitted dose curve at least 0.9, where 1 is the maximum;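 also: chemicals first conditioned 2 h by alginate-bound induced rat liver S9 before cells; activity means signal loss indicating cell death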)
# Procedure, shortened: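 VM7Luc4E2 breast cells received medium pre-incubated 2 h with chemical over alginate microspheres holding induced male Sprague Dawley rat liver S9; viability read 24 h later by protease-substrate fluorescence. Loss of signal, bidirectional fit, 0.002–200 uM.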
# [17] = CCTE_Deisenroth_AIME_384WELL_CTox_Inactive: Cytotoxicity Assessment (CTOX) in CCTE's 384-well Estrogen Receptor Transactivation Assay without AIME metabolic competence (metabolism negative), Deisenroth Lab (AID 2284039; active = hit-call score of the fitted dose curve at least 0.9, where 1 is the maximum;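 also: cell viability via live-cell protease substrate cleaved to fluorescent probe; cells exposed 24 h to medium preincubated 2 h with alginate-water beads without S9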)
# Procedure, shortened: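 VM7Luc4E2 human breast cells received conditioned medium from a 2 h incubation of chemical with alginate-water microspheres (no S9), then were exposed 24 h. Viability was read as protease-substrate cleavage to a fluorescent probe; loss of signal was fitted bidirectionally over 0.002–200 uM.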
# [18] = target: Estrogen receptor (Homo sapiens) (UniProt P03372); assay: CCTE_Deisenroth_AIME_384WELL_LUC_Active: CCTE's 384-well Estrogen Receptor Transactivation Assay with AIME metabolic competence (ERTA luciferase; metabolism positive), Deisenroth Lab (AID 2284030; active = hit-call score of the fitted dose curve at least 0.9, where 1 is the maximum)
# Chain of Estrogen receptor (Homo sapiens) (P03372 whole entry, looked up): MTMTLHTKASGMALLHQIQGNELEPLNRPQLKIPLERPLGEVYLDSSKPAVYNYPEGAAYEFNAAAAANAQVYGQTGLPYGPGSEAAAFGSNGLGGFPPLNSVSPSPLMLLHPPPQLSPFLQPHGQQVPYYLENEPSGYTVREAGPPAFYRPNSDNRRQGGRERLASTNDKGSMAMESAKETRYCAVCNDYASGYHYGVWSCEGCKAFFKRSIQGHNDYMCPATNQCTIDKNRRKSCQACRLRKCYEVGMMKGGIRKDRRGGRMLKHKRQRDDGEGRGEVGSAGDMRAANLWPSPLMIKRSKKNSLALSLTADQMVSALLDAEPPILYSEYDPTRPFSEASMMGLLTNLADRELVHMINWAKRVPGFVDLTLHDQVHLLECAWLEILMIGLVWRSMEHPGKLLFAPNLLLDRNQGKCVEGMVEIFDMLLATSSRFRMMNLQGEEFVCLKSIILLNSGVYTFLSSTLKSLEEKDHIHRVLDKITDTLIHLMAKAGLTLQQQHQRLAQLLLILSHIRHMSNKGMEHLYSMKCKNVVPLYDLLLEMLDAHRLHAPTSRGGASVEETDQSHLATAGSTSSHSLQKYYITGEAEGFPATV
# Procedure, shortened: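 Chemicals (10-point, 0.002-200 uM) were first incubated 2 hours with alginate-immobilized induced male Sprague Dawley rat liver S9. The conditioned medium was then applied to VM7Luc4E2 cells for 24 hours, with ER luciferase induction read by luminescence relative to 17beta-estradiol.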
# [19] = target: Estrogen receptor (Homo sapiens) (UniProt P03372); assay: CCTE_Deisenroth_AIME_384WELL_LUC_Shift: CCTE's 384-well Estrogen Receptor Transactivation Assay with AIME metabolic competence data shift (ERTA luciferase; difference in metabolism positive and negative), Deisenroth Lab (AID 2284041);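 also: shift is response with S9 minus without S9 so positive means metabolism raised ER signal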
# Procedure, shortened: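 Here, parent compounds undergo 2 h phase I metabolism by PB/BNF-induced rat S9 before 24 h transactivation in VM7Luc4E2 cells; the curve models S9-positive minus S9-negative response over a 10-point series.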
smiles,measurement,setting,value
Clc1ccc(C(c2ccc(Cl)cc2)C(Cl)Cl)cc1,AC50,[1],5.41 µM (active)
same,outcome,[2],inactive
same,AC50,[3],6.77 µM (active)
same,AC50,[4],2.69 µM (active)
same,AC50,[5],7.42 µM (active)
same,outcome,[6],inactive
same,AC50,[7],11.4 µM (active)
same,AC50,[8],4.76 µM (active)
same,AC50,[9],8.59 µM (active)
same,AC50,[10],4.66 µM (active)
same,AC50,[11],8.68 µM (active)
same,AC50,[12],8.24 µM (active)
same,outcome,[13],inactive
same,AC50,[14],8.61 µM (active)
same,outcome,[15],inactive
O=[N+]([O-])c1ccc(Oc2ccc(Cl)cc2Cl)cc1,AC50,[1],10.6 µM (active)
same,outcome,[2],inactive
same,AC50,[3],10.8 µM (active)
same,AC50,[4],20 µM (active)
same,AC50,[5],20 µM (active)
same,outcome,[6],inactive
same,AC50,[7],10.9 µM (active)
same,AC50,[8],10.9 µM (active)
same,outcome,[16],inactive
same,outcome,[17],inactive
ClC1=C(Cl)[C@]2(Cl)[C@H]3[C@H]([C@@H]4C=C[C@H]3C4)[C@@]1(Cl)C2(Cl)Cl,outcome,[1],inactive
same,outcome,[2],inactive
same,outcome,[3],inactive
same,outcome,[4],inactive
same,outcome,[5],inactive
same,outcome,[6],inactive
same,outcome,[7],inactive
same,outcome,[8],inactive
same,AC50,[9],3.92 µM (active)
same,AC50,[10],5.34 µM (active)
same,AC50,[11],5.95 µM (active)
same,AC50,[12],6.26 µM (active)
same,AC50,[13],3.95 µM (active)
same,AC50,[14],7.62 µM (active)
same,outcome,[15],inactive
CCCCCOC(=O)c1ccccc1C(=O)OCCCCC,AC50,[1],9.17 µM (active)
same,outcome,[2],inactive
same,AC50,[3],4.73 µM (active)
same,outcome,[4],inactive
same,AC50,[5],26.4 µM (active)
same,outcome,[6],inactive
same,AC50,[7],2.82 µM (active)
same,AC50,[8],12.4 µM (active)
same,outcome,[18],inactive
same,outcome,[16],inactive
same,AC50,[17],19.8 µM (active)
same,outcome,[19],inactive
c1ccc(N=Nc2ccccc2)cc1,AC50,[1],26.8 µM (active)
same,AC50,[2],36.2 µM (active)
same,outcome,[3],inactive
same,outcome,[4],inactive
same,AC50,[5],5.14 µM (active)
same,outcome,[6],inactive
same,outcome,[7],inactive
same,outcome,[8],inactive
same,outcome,[16],inactive
same,outcome,[17],inactive
CCN(CC)CCO,outcome,[1],inactive
same,outcome,[2],inactive
same,outcome,[3],inactive
same,outcome,[4],inactive
same,outcome,[5],inactive
same,outcome,[6],inactive
same,outcome,[7],inactive
same,outcome,[8],inactive
CC(C)(O)c1cnn2c(-c3ccc(F)c(-c4c(F)cccc4C#N)c3)cnc2n1,AC50,[1],20 µM (active)
same,outcome,[2],inactive
same,AC50,[3],3.97 µM (active)
same,AC50,[4],20 µM (active)
same,AC50,[5],30.8 µM (active)
same,outcome,[6],inactive
same,AC50,[7],3.97 µM (active)
same,AC50,[8],35.8 µM (active)
same,outcome,[9],inactive
same,AC50,[10],5.55 µM (active)
same,outcome,[11],inactive
same,outcome,[12],inactive
same,outcome,[13],inactive
same,outcome,[14],inactive
same,outcome,[15],inactive
O=[N+]([O-])C(Br)(CO)CO,AC50,[1],30.2 µM (active)
same,outcome,[2],inactive
same,outcome,[3],inactive
same,AC50,[4],32 µM (active)
same,AC50,[5],35.8 µM (active)
same,outcome,[6],inactive
same,outcome,[7],inactive
same,AC50,[8],30.9 µM (active)
O=Cc1ccco1,outcome,[1],inactive
same,outcome,[2],inactive
same,outcome,[3],inactive
same,outcome,[4],inactive
same,outcome,[5],inactive
same,outcome,[6],inactive
same,outcome,[7],inactive
same,outcome,[8],inactive
Clc1ccc(C(c2ccc(Cl)cc2)C(Cl)(Cl)Cl)cc1,AC50,[1],11.4 µM (active)
same,AC50,[2],5.34 µM (active)
same,outcome,[3],inactive
same,AC50,[4],4.35 µM (active)
same,AC50,[5],4.24 µM (active)
same,outcome,[6],inactive
same,outcome,[7],inactive
same,AC50,[8],10.6 µM (active)
same,AC50,[9],7.7 µM (active) and 10.1 µM (active)
same,outcome,[16],inactive
same,AC50,[17],160 µM (active)
same,AC50,[10],4.02 µM (active) and 7.34 µM (active)
same,AC50,[11],7.69 µM (active) and 6.09 µM (active)
same,AC50,[12],7.74 µM (active) and 9.33 µM (active)
same,outcome,[13],inactive
same,AC50,[14],7.67 µM (active) and 9 µM (active)
same,outcome,[15],inactive
